Hit rate of the full screen: of about 360,000 compounds, about 1,700 (0.47%) were called active. The list comes from a sample in which actives are over-represented; it also holds similar structures and randomly drawn compounds. Unmarked numbers belong to inactive results. Cut-off read from the data, not from the text of the source: active = activation above about 15%; inactive = the rest.

This assay can be described thus: counter-screen for M1 agonists: effect in parental CHO-K1 cells (AID 602248).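 Note: untransfected CHO-K1 host cells lacking M1 receptor as counterscreen.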 The following applies: Fluo-8 calcium fluorescence, at 3 µM, stronger effect = higher value, scaled to maximal ATP response, vehicle zero.
As for `CCCc1c(C(=O)N/N=C(\C)CCc2ccc(OC)cc2)nnn1-c1nonc1N`, the activation is 0.32%.
Then `O=C(CSc1ccc(-c2ccco2)nn1)Nc1cccc(F)c1`, with 16.7% (active).
Next, `CCc1nnc(NC(=O)CSc2nnnn2-c2cccc(C(C)=O)c2)s1`: -0.49%.
Then `Cc1ccc(S(=O)(=O)N(C)CC(=O)NCCc2c[nH]c3ccccc23)cc1`, with 6.95%; and `CC(=O)Nc1ccc(NC(=S)NC(=O)c2ccc([N+](=O)[O-])c(C)c2)cc1`, with 1.35%; and `CCOc1ccc(C(=O)NC2CCN(S(=O)(=O)CC)CC2)cc1`, with 0.96%.
As for `CC/C(=N\NC(=S)NC(C)C)c1ccc(OC(F)F)cc1`, the activation was 0.04%.
Next, `COc1cncc(-c2cnc3sc(NCCc4ccccn4)nn23)c1`: 0.67%; `CC(C)(C)C1CCC(=O)N2CCC[C@]2(c2ccccc2)C1` (stereo not given in full): -0.26%.
As to `COCc1cc(C)nc2sc3c(=O)n(-c4cccc5ccccc45)nnc3c12`, the activation is 0.44%.
Then `COc1cc(OC)cc(C(=O)OCC(=O)Nc2sccc2C(N)=O)c1`, with 9.07%; and `O=C(/C=C/c1c(F)cccc1Cl)Nc1nn[nH]n1`, with 22% (active).
Take `CN(NC(=O)C1CC(=O)N(c2ccccc2)C1)C1=NS(=O)(=O)c2ccccc21` (stereo not given): the activation is -0.27%.
Then `Cc1cccc(NC(=O)N2CCCCCC2)c1C`, with 0.19%; and `CCOc1ccc(OCC)c(NC(=O)C2CCN(S(=O)(=O)c3c(C)noc3C)CC2)c1`, with -0.25%; and `CN1CCN(C(=O)c2cnn(-c3ccccc3)c2NC(=O)c2ccc([N+](=O)[O-])cc2)CC1`, with 0.79%.
Regarding `COCCN1C(=O)C(=O)/C(=C(/O)c2ccc(S(=O)(=O)N3CCOCC3)cc2)C1c1ccc(OC)c(OC)c1` (stereo not given), the activation is 1.09%.
Then `COc1ccc(Cl)cc1NC(=O)CN(C)Cc1ccc(OC)c(OC)c1`, with 6.25%; and `CNC[C@H]1OCc2cnnn2CCCC(=O)N([C@H](C)CO)C[C@@H]1C`, with 0.47%.
Then `CCOC(=O)N1C(=O)C[C@](Sc2ccc(C)cc2)(C(=O)OC)[C@H]1c1ccccc1`, with 1.19%.
Take `CCc1ccccc1NC(=O)Cc1cn(C)c2ccccc12`: the activation was 8.41%.
Then `CCN1C(=NCC(C)C)N[C@@H](CCc2ccccc2)[C@H](C(=O)NCC(C)C)[C@H]1C`, with 0.45%; and `Cc1ccc(C)c(S(=O)(=O)N2CCN(CC(=O)Nc3ccc([N+](=O)[O-])cc3)CC2)c1`, with 6.2%.
As for `c1ccc2c(c1)nnn2-c1ccncc1`, the activation is 0.33%.
Next, `COc1ccccc1N1CCN(C(=O)c2cn(-c3ccccc3)nc2-c2cccnc2)CC1`: 4.25%; `Cc1ccccc1N/C(SCc1ccc(Cl)cc1)=C(/C#N)C(N)=O`: 0.43%; `CCSC1=NCCN1S(=O)(=O)c1ccc(F)cc1`: 0.73%.
Then `COc1cc(C(=O)NCc2ccc(-n3cccc3)cc2)cc(OC)c1OC`, with 7.89%; and `Cc1cc(OCC(=O)NC2CCN(C)CC2)ccc1[N+](=O)[O-]`, with 23.7% (active); and `COC(=O)[C@]12CCCCC=C1N(CCC1=CCCCC1)C(=O)[C@H](CC(=O)N1CCSCC1)C2`, with 2.39%.
Next, `CCc1cc2c(N3CCN(c4nnc(CC)s4)CC3)ncnc2s1`: 3.43%; `Cc1nn(CC2CC2)c(=O)n1N(C)c1ncc(C(F)(F)F)cc1Cl`: 1.05%; `O=C(O)C(NS(=O)(=O)c1cccc2nsnc12)c1ccccc1` (stereo not given): 0.41%.
Take `COc1ccc(NC(=O)CSc2nncc(=O)n2N)cc1OC`: the activation was 1.17%.
Then `O=S1(=O)CC(N2CCN(Cc3ccccc3F)CC2)CN1Cc1cn(Cc2ccccc2)nn1` (stereo not given), with 0.46%.
`Cc1onc(-c2ccccc2)c1C(=O)NNC(=S)NC(=O)c1ccc(F)cc1`: the activation is 28.7% (active).
Turning to `CCOC(=O)C1(Cc2cccc(OC)c2)CCN(C(C)CC(C)(C)O)CC1` (stereo not given), the activation was 13.4%.
Turning to `CCC(C(=O)Nc1ncccn1)(C(F)(F)F)C(F)(F)F`, the activation is 0.01%.
With `Cc1ccc(S(=O)(=O)N(C)c2ccc(OCC(=O)NC3=NCCS3)cc2)cc1`, the activation was 22.6% (active).
Regarding `CC1(c2ccc(Cl)cc2)NC(=O)N(CC(=O)c2ccc3c(c2)OCO3)C1=O` (stereo not given), the activation is 16.4% (active).
Next, `COc1ccc(OC)c(S(=O)(=O)Nc2ccccc2F)c1`: 0.21%; `COc1ccccc1N1CCN(c2ncnc3sc(C)c(-c4ccccc4)c23)CC1`: 0.5%.
Next, `CN(C)c1ccc(CSc2ccccc2)cc1`: -0.35%; `Cc1cccc(C2c3[nH]c4ccccc4c3CCN2C(=O)c2cc(-c3cccn3C)n[nH]2)n1` (stereo not given): 0.16%.
Next, `Cc1ccccc1Nc1nc(N)nc(CSc2ccccc2)n1`: 0.45%; `O=C(Nc1ccc(Cl)cc1)Nc1ccc(Oc2cccnc2)nc1`: 15.9% (active); `COc1cc(OC)c(S(=O)(=O)Nc2ccccc2C(=O)O)cc1S(=O)(=O)Nc1ccccc1C(=O)O`: 15.1% (active).
Regarding `Cc1ccc(S(=O)(=O)N(Cc2cc3ccccc3[nH]c2=O)CC2CCCO2)cc1` (stereo not given), the activation is 5.14%.
Then `OC(CNCCc1ccc(Cl)cc1Cl)COc1ccccc1` (stereo not given), with 16.2% (active); and `COc1cccc(CNn2cn[nH]c2=S)c1OCc1ccccc1`, with 1.05%; and `CCn1nnnc1SCC(=O)Nc1ccc(N(C)C)cc1`, with 0.31%.
Next, `CN1CCN(CCNC(=O)Nc2ccc([N+](=O)[O-])cc2)CC1`: 0.55%.
Then `COc1ccc(-c2n[nH]c(C)c2-c2ccccc2OC)c(O)c1`, with 15.4% (active); and `O=C(/C=C/c1ccc(F)cc1)NC(=S)NNC(=O)c1cccnc1`, with 1.3%.
As to `Cc1c(NS(=O)(=O)c2cc(C(=O)NCCc3ccc(F)cc3)cc(Cl)c2Cl)c(=O)n(-c2ccccc2)n1C`, the activation was -0.45%.
Then `O=S1(=O)CC(N2CCN(CCO)CC2)CN1C1CCCC1` (stereo not given), with 0.24%.
As to `COc1cccc(CNc2nc(NCc3cccs3)nc3ccsc23)c1`, the activation was 24.7% (active).
Then `COC(=O)c1nc2n(n1)C(c1ccc([N+](=O)[O-])cc1)C(C(=O)Nc1ccc(Cl)cc1)=C(C)N2` (stereo not given), with 0.7%.
Consider `O=C(CCN1C(=O)c2ccccc2C1=O)NCCCn1ccnc1`, for which the activation was 0.76%.
As for `Cc1nn(C)cc1N1C(=O)c2cccc3c(N)ccc(c23)C1=O`, the activation was 40.2% (active).
As for `CS(=O)(=O)N(CC(=O)Nc1ccc(F)cc1F)c1cccc([N+](=O)[O-])c1`, the activation was 0.11%.
Next, `COc1ccc(CNC(=O)COC(=O)c2ccc(C)c(S(=O)(=O)N3CCOCC3)c2)cc1OC`: 3.58%.
Then `Nc1c(C(=O)c2cccs2)sc2nsc(SCCN3CCCCC3)c12`, with 69.8% (active); and `COc1cccc(N2CCN(C(=O)C3CCCN(S(=O)(=O)c4cnc[nH]4)C3)CC2)c1` (stereo not given), with 0.46%.
Turning to `COC(=O)COc1ccc2c(=O)c(Oc3ccccc3Br)coc2c1`, the activation is 0.1%.
Then `Cc1cc(=O)n2nc(N3CCCC(C(=O)NCc4ccc(Cl)cc4)C3)sc2n1` (stereo not given), with 0.13%; and `COc1ccccc1CCC(=O)NNC(=O)c1ccncc1`, with 0.44%.
Then `Cc1ccc(C)c(CN2CCC(CNC(=O)Nc3ccc(C)c(F)c3)CC2)c1`, with 2.18%; and `COc1cc(NC(=O)NCC2CCN(Cc3ccc(C)cc3)CC2)cc(OC)c1OC`, with 1.36%; and `COCCCNC(=S)NC(=O)c1ccc([N+](=O)[O-])cc1`, with 0.19%.
Then `CC(C)(C)C(=O)NNC(=O)c1ccc(Oc2cc(Cl)cc(Cl)c2)o1`, with 0.25%; and `O=C(NCCCN1CCN(c2ccc(F)cc2)CC1)Nc1ccc([N+](=O)[O-])cc1`, with 15.1% (active); and `Cn1nnc(NC(=S)NC(=O)c2ccccc2)n1`, with 0.43%.
Turning to `Cc1ccc2c(CN3CCN(S(=O)(=O)c4ccccc4C(F)(F)F)CC3)cc(=O)oc2c1`, the activation is 6.94%.
Next, `N#Cc1c(-c2ccccc2)c(-c2ccccc2)n[nH]c1=O`: -0.04%.
Then `COc1ccc(NC(=O)Nc2ccc3nsnc3c2)cc1`, with 19.9% (active); and `COc1ccc(S(=O)(=O)N2CCOCC2)c(C)c1C`, with 0.55%.
Then `CC1C(=O)C(C)C(c2ccc(O)cc2)NC1c1ccc(O)cc1` (stereo not given), with 4.02%; and `CS(=O)(=O)/C(C#N)=C/c1cccn1S(=O)(=O)c1ccc([N+](=O)[O-])cc1`, with 0.19%.
Take `Fc1ccccc1CNC(=S)Nc1ccc(Cl)cc1`: the activation was 11.3%.

These data come from PubChem BioAssay AID602248 (The Scripps Research Institute Molecular Screening Center, 2012).
